Measured values reported in PubChem BioAssay (NCI).
This is part of a sample that, as a whole, favours compounds with a hit. Of some 83,000 tested, about 20% had one in any assay.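 Assay: single dose, 48 h. Readout: percent growth (0 = no net growth; negative = cell death). Active: <10.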 Values without a mark were called inactive. The source made the active and inactive calls.

Columns and labels:
Test in all cases: NCI-60 one-dose screen, 48 h (100 = growth as untreated, 0 = no growth, -100 = all killed)
NCI-H23 lung = conditions: 10 µM unless noted
NCI-H226 lung = conditions: 10 µM unless noted
NCI-H322M lung = conditions: 10 µM unless noted
HOP-62 NSCLC = conditions: 10 µM unless noted
NCI-H460 lung = conditions: 10 µM unless noted
HOP-92 NSCLC = conditions: 10 µM
786-0 renal = conditions: 10 µM unless noted
COLO 205 colon = conditions: 10 µM unless noted
DU-145 prostate = conditions: 10 µM unless noted
K-562 leukemia = conditions: 10 µM unless noted
MALME-3M melanoma = conditions: 10 µM unless noted
MDA-MB-231 breast = conditions: 10 µM unless noted
RXF 393 renal = conditions: 10 µM unless noted
SF-268 CNS = conditions: 10 µM unless noted
SF-295 CNS = conditions: 10 µM unless noted
SF-539 CNS = conditions: 10 µM unless noted
UACC-257 melanoma = conditions: 10 µM unless noted
M14 melanoma = conditions: 10 µM unless noted
NCI-H522 lung = conditions: 10 µM unless noted
A549/ATCC NSCLC = conditions: 10 µM unless noted

| Compound | growth (NCI-H23 lung) | growth (NCI-H226 lung) | growth (NCI-H322M lung) | growth (HOP-62 NSCLC) | growth (NCI-H460 lung) | growth (HOP-92 NSCLC) | growth (786-0 renal) | growth (COLO 205 colon) | growth (DU-145 prostate) | growth (K-562 leukemia) | growth (MALME-3M melanoma) | growth (MDA-MB-231 breast) | growth (RXF 393 renal) | growth (SF-268 CNS) | growth (SF-295 CNS) | growth (SF-539 CNS) | growth (UACC-257 melanoma) | growth (M14 melanoma) | growth (NCI-H522 lung) | growth (A549/ATCC NSCLC) |
| --- | --- | --- | --- | --- | --- | --- | --- | --- | --- | --- | --- | --- | --- | --- | --- | --- | --- | --- | --- | --- |
| CCc1cccc(NC(=O)CNc2cc(S(=O)(=O)N(C)C)cc(C)c2C)c1 | 81.4% | 77% | 105% | 73.8% | 102% | 72% | 85.2% | 111% | 80.3% | 85% | 106% | 78% | 37.7% | 75% | 91.6% | 90.7% | 101% | 100% |  |  |
| O=C(Nc1cccc(Cl)c1)Nc1nc2ccc([N+](=O)[O-])cc2o1 | 12.6% | 29% | 17.4% | 22.2% | 7.51% (active) |  | 28% | -5.17% (active) | 26.8% | 12.3% | -4.16% (active) | 25.8% | -3.23% (active) | 7.72% (active) | 24.5% | 11.4% | 1.92% (active) | 18.2% | -0.721% (active) | 17.2% |
| CN1CCN(c2nc(-c3csc(-c4ccccc4)n3)cc3ccccc23)CC1 | 66.7% | 97.7% | 72.9% | 70.2% | -26.1% (active) |  | 46.4% | -84.4% (active) | 30.8% | -35.1% (active) | 49% | 38.4% | -4.62% (active) | 53% | 74.7% | 57.5% | 46.6% |  | 37.1% | 53.8% |
| CC1(C)[C@@H](O)CC[C@]2(C)[C@H]3CC[C@@H]4[C@H]5[C@H](C(=O)/C=C\c6ccccn6)CC[C@]5(O)CC[C@@]4(C)[C@]3(C)CC[C@@H]12 | 31.7% | 16.3% | 84.3% | 73.6% | 15.6% | 60.9% | 32.7% | 67.7% | 33.4% | 7.45% (active) | 56.4% | 33.5% | -16.2% (active) | 56.5% | 73.6% | 25.7% | 61.9% | 52.9% |  |  |
| Cc1ccc2sc3c(c2c1)OC(N)=C(C#N)C3c1cccc(F)c1 (centres undefined) | 22.4% | -22.2% (active) | 42.5% | 9.3% (active) | -13.4% (active) |  | 11.7% | -40.3% (active) | -9.41% (active) | 7.14% (active) | 43.3% | 23.5% | -30.8% (active) | 25.8% | 1.52% (active) | -1.16% (active) | 60.8% | 0.753% (active) | -33.7% (active) | 11.5% |
| COc1ccc([C@H]2[C@H](O)C(=O)N2c2cc(OC)c(OC)c(OC)c2)cc1F | 22.2% | 32.6% | 50.8% | 23.7% | 4.56% (active) |  | 12% | -79.1% (active) | 14.6% | 8.75% (active) | 65.9% | 24.5% | 27% | 37.4% | 8.48% (active) | -5.31% (active) | 57.7% | 2.83% (active) | -56% (active) | 18.5% |
| Cn1cc(-c2nnc(N)nc2-c2c[nH]c3ccc(F)cc23)c2cc(F)ccc21 | 83% | 91.6% | 74% | 58.7% | 30.9% |  | 90% | 84.2% | 88.2% | 48.6% | 77.7% | 78.3% | 98.7% | 74.4% | 59.4% | 95.4% | 121% | 73.3% | 57.5% | 82.2% |
| C=C=COc1cccc(/C(N)=N/C(N)=N/c2nc3ccccc3s2)c1 | 75.9% | 83.7% | 103% | 101% | 93.9% |  | 90.3% | 112% | 101% | 23.5% | 93% | 76.2% | 104% | 78.1% | 110% | 70.4% | 104% | 67.9% | 97% | 104% |
